This is an account of results in PubChem BioAssay AID624351 (Southern Research Specialized Biocontainment Screening …, 2012).

Screen size: about 2,400 compounds; about 1,400 (58%) were called active. The set was probably picked from earlier hits. The list shows a part of the results. Unmarked numbers belong to inactive results.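 The calls were made as follows: active = inhibition of 30% or more at any tested dose; inconclusive = primary hits over the limit that were never retested; inactive = the rest.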

The nature of this assay: coupled detection enzyme interference, dose response, artefact control for MgcRacGAP inhibitor project, biochemical, coupled enzyme counter-screen (AID 624351).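 Also: signal is the ADP detection kit reading of free GDP without any GAP enzyme.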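 As to inhibition: 0% = median positive control wells and 100% = median negative control wells.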 To be noted: ADP Hunter coupled enzyme counter-screen, fluorescence, no MgcRacGAP; series mostly up to 80 µM; inhibition: at the top concentration. On the technique in general: A counterscreen serves to expose hits that act by an unwanted route or on another target.
As to `Nc1nc(=S)ss1`, the “inhibition” value is -3.59%.
On the same count and under the same terms, under `COc1ccccc1N1CCN(CCCOc2ccc(F)cc2)CC1` stands 19.5%.
Take `COc1ccc2c(c1)-c1nc(N)sc1CC2`: the IC50 was 42.2 µM (active).
For the molecule `CCN(CC)CCCNCC(=O)Nc1cc(C)on1`, the “inhibition” value is 20.8%.
As to `COC(=O)C1=C(C)N(CC2CCCO2)C(=O)/C1=C\c1ccc(O)cc1` (centres undefined), the 50% inhibitory concentration (IC50) is 24.4 µM (active).
Still for that read-out and setting: the result for `Cc1ccc(NCCN(C)C)c2c(=O)c3cc(O)ccc3sc12` reads 46.3 µM (active).
`CCN(CC)CCOCCOc1ccc(Cl)c2ccccc12`: the “inhibition” value is 15%.
Regarding `COc1ccc2c(/C=N/Nc3ccc(C(=O)O)cc3)c[nH]c2c1`, the IC50 was 58.5 µM (active).
On to `CCOc1cc(/C=N/n2cnnc2)ccc1O`, for which the IC50 was 34 µM (active).
`O=C(COc1cccc2cccnc12)N/N=C/c1ccc(O)cc1`: the half-inhibitory concentration (IC50) is 80 µM (active).
As to `COc1cc2c[n+](C)c3c4ccccc4ccc3c2cc1OC`, the “inhibition” value was 13%.
With `O=C(NC(NC(=S)Nc1ccc(Cl)c(Cl)c1)C(Cl)(Cl)Cl)c1ccco1` (centres undefined), the “inhibition” value is 3.1%.
On to `Cc1ccc(CCC(=O)Nc2ccc(N(C)C)cc2)o1`, for which the concentration for half-maximal inhibition (IC50) was 57.5 µM (active).
As for `CC1CCC/C(=C\Nc2ccc(O)cc2)C1=O` (centres undefined), the IC50 is 31.8 µM (active).
As for `CCOc1ccc(N(CCCCO)C(=S)NC(=O)c2ccc(C)c(Br)c2)cc1`, the “inhibition” value is 27.4%.
Take `Cc1ccccc1C(OCC(O)CN1CCN(CCO)CC1)c1ccccc1` (centres undefined): the “inhibition” value is 26.4%.
Still for that read-out and setting: under `CCN1CCN(CC(=O)N/N=C/c2cc(Br)cs2)CC1` stands 22.6%.
Take `CC1=NN(c2cccc(C(=O)O)c2)C(=O)/C1=C\C=C\c1ccco1`: the “inhibition” value was 5.84%.
Take `COc1cc(C2C(=O)c3ccccc3C2=O)ccc1O`: the concentration for half-maximal inhibition (IC50) is 20.4 µM (active).
As for `C[N+](C)(C)CCC(=O)N1C/C(=C/c2ccccc2)C(=O)/C(=C\c2ccccc2)C1`, the “inhibition” value was -3.71%.
Take `Cc1ccc(N2CC(C(=O)Nc3ccc(N(C)C)cc3)CC2=O)cc1C` (centres undefined): the IC50 was 62.4 µM (active).
In the case of `Cc1cc(/C=C2\SC(=S)NC2=O)c(C)[nH]1`, the “inhibition” value is 10.3%.
In the case of `c1ccc2c(c1)c1c(c3ccccc32)CN2CCCC2C1` (centres undefined), the inhibition is -11.7% [at 10 µM].
On to `O=C1/C(=C\c2ccccc2)CN(C(=O)CCN2CCCCC2)C/C1=C/c1ccccc1`, for which the “inhibition” value is 0.94%.
Consider `COc1cc(/C=C/C(=O)OCC(=O)Nc2ccc3c(c2)OCO3)ccc1O`, for which the IC50 was 42.1 µM (active).
With `COc1cccc(Oc2cn[nH]c2-c2ccc(O)cc2O)c1`, the IC50 is 52.5 µM (active).
For the molecule `O=C(CCn1cnc2ccccc21)N/N=C/c1ccc(O)cc1`, the IC50 was 57.4 µM (active).
With `CCCCCCCCCCCCCCCC(O)C[N+](C)(C)CCO` (centres undefined), the “inhibition” value was -8.37%.
Still for that read-out and setting: the result for `N#CC1=C(N)NC(=S)C(C(N)=O)C1c1ccc([N+](=O)[O-])cc1` (centres undefined) reads -6.08%; that for `Cc1cccc2c(N)c3c(nc12)N(C)CC3`, -29.6%.
The same measure, in the same setting: the result for `COc1cc(/C(C)=N/N2CCN(c3ccccc3OC)CC2)ccc1O` reads 25.9%.
Take `C=CCOC(=O)c1cc(-c2ccc(/C=C3\C(=O)NC(=O)C(C#N)=C3C)o2)ccc1Cl`: the “inhibition” value is 5.47%.
Consider `NC(=O)N/N=C/c1ccc(N2CCOCC2)s1`, for which the concentration for half-maximal inhibition (IC50) is 45.8 µM (active).
In the case of `CC1(C)OC(=O)C(=NNc2ccc(O)cc2)C(=O)O1`, the IC50 was 23.5 µM (active).
As to `Cc1ccccc1N1C(S)=C(C#N)C(=O)NC1c1cccs1` (centres undefined), the “inhibition” value is 5.79%.
As for `CN(C1CCCCC1)S(=O)(=O)c1cccc2nsnc12`, the “inhibition” value was 4.2%.
In the case of `CN(C)CCC(=O)N1C/C(=C/c2ccccc2)C(=O)/C(=C\c2ccccc2)C1`, the “inhibition” value was 5.48%.
For `COc1ccc(Br)cc1CN1CCN(Cc2c[nH]c3ccccc23)CC1`, the “inhibition” value was 23.5%.
Take `COc1cc(/C=N/n2c(-c3cc(C)[nH]n3)n[nH]c2=S)cc(OC)c1OC`: the IC50 is 61 µM (active).
For the molecule `C=CCNCC(O)COc1ccc(C(C)=O)cc1OC` (centres undefined), the “inhibition” value was 13.1%.
Regarding `COc1cc(C(C)=NNC(=O)c2ccncc2)ccc1O`, the IC50 was 36.8 µM (active).
Regarding `COc1cc(/C=C2\SC(=Nc3ccccc3OC)NC2=O)ccc1O`, the IC50 was 25 µM (active).
Consider `CCOC(=O)C1=C(C)NC(=O)CC1c1cc2c(cc1[N+](=O)[O-])OCO2` (centres undefined), for which the IC50 was 64.2 µM (active).
On to `Cc1[nH]ccc2c1[nH]c1cc(=O)ccc12`, for which the IC50 was 61.9 µM (active).
As for `Fc1ccccc1Nc1n[nH]c(=S)s1`, the IC50 is 47.7 µM (active).
In the case of `CC(=O)N1CCN(c2ccc(NCc3ccc4c(c3)OCO4)cc2)CC1`, the IC50 was 9.9 µM (active).
In the case of `CCOc1cc(/C=C/c2cccc[n+]2C)ccc1O`, the half-maximal inhibitory concentration (IC50) was 27.2 µM (active).
Turning to `CCn1c(=O)c(C(=O)CN(C)Cc2cccc(OC)c2OC)c(N)n(Cc2ccccc2)c1=O`, the “inhibition” value was 26.9%.
Turning to `COc1ccccc1CNCC(=O)N1CC(=O)Nc2ccccc21`, the “inhibition” value was -1.72%.
On to `COc1ccc(CN2CCN(C(C)C(=O)N(C)Cc3cccc(F)c3)CC2)cc1OC` (centres undefined), for which the “inhibition” value was 22.3%.
For the molecule `COCCNC(=O)Cn1cc(/C=N/NC(=O)c2ccc(Oc3ccc(O)cc3)cc2)c2ccccc21`, the IC50 was 44.8 µM (active).
As for `CCOC(=O)/C(C#N)=C\c1ccc(O)c(OC)c1`, the IC50 is 52.1 µM (active).
On to `CCN(CC(=O)Nc1cc(Cl)ccc1OC)CC(=O)NC1CCS(=O)(=O)C1` (centres undefined), for which the “inhibition” value was 19.5%.
As to `Cc1cccc(-n2c(=O)c3ccccc3n3c(=S)[nH]nc23)c1C`, the IC50 was 34 µM (active).

The term inhibition denotes the relative decrease from the control value, in per cent. By IC50 is commonly meant the midpoint of a concentration-inhibition curve.
